Our source for the composite z-score and z-score values is PubChem BioAssay.

The source made the active and inactive calls.

Assay [1] concerns Plasmodium falciparum Sir2 (PF13_0152, Sir2A). In words: Plasmodium falciparum Sir2A binding compounds – biochemical, small-molecule microarray, 635 nm fluorescence, primary screen (AID 1098).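 Also: score merges spot fluorescence intensity with its signal-to-noise ratio.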 The note with it: fluorescence 635 nm, higher = more signal.
Assay [2] can be described thus: probe aDKK1 binding to arrayed compounds – biochemical, biotinylated probe, 635/667 nm fluorescence, primary screen (AID 1099).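 Also: score merges 667nm spot fluorescence with signal to noise across triplicate slides.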 The note with it: small-molecule microarray, higher = more signal.
Assay [3] can be described thus: probe aCHRDL2 binding to arrayed compounds – biochemical, biotinylated probe, 635/667 nm fluorescence, primary screen (AID 1100). The note with it: small-molecule microarray, higher = more signal.
A short description of assay [4]: change in splice reporter luminescence, either direction, cell-based, HEK293, spliceosome inhibition project, primary screen (AID 1101).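 Also: HEK293 cells carrying a splicing-competent luciferase reporter gene; test concentration not given here.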 The note with it: HEK293 splicing luciferase reporter, 24 h, higher = more signal, called active from +8 up or from −8 down. For orientation: Reporter assays use an easily measured gene product as a stand-in for the process of interest.

Assay [5] deals with Fibroblast growth factor 10 (Homo sapiens) (UniProt O15520). The assay can be described thus: compounds binding fibroblast growth factor 10 – biochemical, small-molecule microarray, 635 nm fluorescence, primary screen (AID 1102). The note with it: FGF10 binding, fluorescence 635 nm, higher = more signal.
Sequence of Fibroblast growth factor 10 (Homo sapiens) (O15520 whole entry, looked up): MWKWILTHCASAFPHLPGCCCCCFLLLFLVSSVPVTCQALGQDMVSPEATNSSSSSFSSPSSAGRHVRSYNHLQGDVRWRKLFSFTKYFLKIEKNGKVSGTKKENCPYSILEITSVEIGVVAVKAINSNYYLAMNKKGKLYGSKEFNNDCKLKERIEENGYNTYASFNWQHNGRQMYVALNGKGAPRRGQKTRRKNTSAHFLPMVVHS
Assay [6] relates to glycogen synthase kinase-3 (GSK3A per assay name; protocol says GSK3B). In words: compounds binding glycogen synthase kinase-3 – biochemical, small-molecule microarray, 635 nm fluorescence, GSK3A, primary screen (AID 1103). Also: the record names both GSK3A and GSK3B. The note with it: fluorescence 635 nm, higher = more signal.
The target in assay [7] is Epidermal growth factor receptor (Homo sapiens) (UniProt P00533). In words: compounds binding epidermal growth factor receptor – biochemical, small-molecule microarray, 635 nm fluorescence, primary screen (AID 1104).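 Also: score merges 667 nm emission intensity with spot signal to noise over triplicate slides.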 The conditions noted are these: EGFR binding, higher = more signal.
Sequence of Epidermal growth factor receptor (Homo sapiens) (P00533 whole entry, looked up): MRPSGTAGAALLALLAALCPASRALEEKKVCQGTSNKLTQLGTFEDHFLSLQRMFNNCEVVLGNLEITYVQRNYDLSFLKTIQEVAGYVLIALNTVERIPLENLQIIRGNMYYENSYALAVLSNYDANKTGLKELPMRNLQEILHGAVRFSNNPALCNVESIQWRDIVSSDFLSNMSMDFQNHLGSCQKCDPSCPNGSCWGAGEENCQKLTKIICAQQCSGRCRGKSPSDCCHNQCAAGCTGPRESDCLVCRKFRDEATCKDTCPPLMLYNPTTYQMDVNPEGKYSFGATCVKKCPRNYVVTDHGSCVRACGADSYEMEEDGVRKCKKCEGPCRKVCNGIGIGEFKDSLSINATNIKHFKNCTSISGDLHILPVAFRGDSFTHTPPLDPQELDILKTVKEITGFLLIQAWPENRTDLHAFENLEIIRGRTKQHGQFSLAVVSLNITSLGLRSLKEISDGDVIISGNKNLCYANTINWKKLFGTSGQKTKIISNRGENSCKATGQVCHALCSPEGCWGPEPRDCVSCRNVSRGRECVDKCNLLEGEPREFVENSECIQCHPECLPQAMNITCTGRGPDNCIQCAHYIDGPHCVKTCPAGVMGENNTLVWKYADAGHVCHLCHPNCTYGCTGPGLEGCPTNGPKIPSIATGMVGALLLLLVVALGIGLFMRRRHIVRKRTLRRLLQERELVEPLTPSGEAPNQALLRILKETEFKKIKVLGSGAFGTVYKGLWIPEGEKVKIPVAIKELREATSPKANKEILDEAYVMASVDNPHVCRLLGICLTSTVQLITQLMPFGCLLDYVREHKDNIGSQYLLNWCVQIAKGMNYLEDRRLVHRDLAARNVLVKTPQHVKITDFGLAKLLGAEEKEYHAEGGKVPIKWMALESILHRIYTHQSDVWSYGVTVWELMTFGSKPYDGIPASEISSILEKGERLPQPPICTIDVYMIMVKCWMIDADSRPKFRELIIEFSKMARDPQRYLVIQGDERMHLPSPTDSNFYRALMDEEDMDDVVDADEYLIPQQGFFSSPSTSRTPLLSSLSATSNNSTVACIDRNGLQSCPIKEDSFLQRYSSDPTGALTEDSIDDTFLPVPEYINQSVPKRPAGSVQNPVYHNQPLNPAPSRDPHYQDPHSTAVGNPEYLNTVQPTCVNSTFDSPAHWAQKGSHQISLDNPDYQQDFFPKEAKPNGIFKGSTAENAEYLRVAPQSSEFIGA
Assay [8] deals with Follistatin-related protein 3 (Homo sapiens) (UniProt O95633). In words: compounds binding follistatin-related protein 3 – biochemical, small-molecule microarray, 635 nm fluorescence, primary screen (AID 1105).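 Also: score merges emission near 667 nm and signal to noise per printed spot across three slides.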 The conditions noted are these: FSTL3 binding, higher = more signal.
Sequence of Follistatin-related protein 3 (Homo sapiens) (O95633 whole entry, looked up): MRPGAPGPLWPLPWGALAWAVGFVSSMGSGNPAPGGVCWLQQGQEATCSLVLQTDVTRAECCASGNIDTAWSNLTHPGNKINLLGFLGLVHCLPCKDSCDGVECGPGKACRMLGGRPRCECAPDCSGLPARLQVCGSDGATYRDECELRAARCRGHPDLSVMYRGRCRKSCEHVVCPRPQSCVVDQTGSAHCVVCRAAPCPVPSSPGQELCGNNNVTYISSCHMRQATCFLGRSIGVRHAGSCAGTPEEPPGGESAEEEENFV
The target of assay [9] is Dickkopf-related protein 1 (Homo sapiens) (UniProt O94907). The assay can be described thus: small molecules binding DKK1 protein – biochemical, small-molecule microarray, 635 nm fluorescence scan, primary screen (AID 1106).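 Also: score merges emission near 667 nm with signal to noise over three replicate slides.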 The note with it: higher = more signal.
Sequence of Dickkopf-related protein 1 (Homo sapiens) (O94907 whole entry, looked up): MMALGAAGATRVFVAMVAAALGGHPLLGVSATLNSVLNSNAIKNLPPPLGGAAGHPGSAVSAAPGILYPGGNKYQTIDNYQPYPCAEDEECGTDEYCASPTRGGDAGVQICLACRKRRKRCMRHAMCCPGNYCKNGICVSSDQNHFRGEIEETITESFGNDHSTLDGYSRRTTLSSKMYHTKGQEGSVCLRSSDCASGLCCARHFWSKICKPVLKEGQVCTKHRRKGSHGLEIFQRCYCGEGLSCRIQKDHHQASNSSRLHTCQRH
Assay [10] concerns Inhibin beta A chain (activin A). In words: small molecules binding activin A – biochemical, small-molecule microarray, 635 nm fluorescence scan, primary screen (AID 1107).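 Also: mouse activin A protein probed at 4.33 µg/mL on printed slides; score merges bound-protein fluorescence near 667 nm with spot signal-to-noise.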 The note with it: INHBA, higher = more signal.
Assay [11] deals with Human papillomavirus type 1a protein E7 (residues 44-93). The assay can be described thus: small molecules binding HPV E7 44-93 – biochemical, small-molecule microarray, residues 44-93, 635 nm fluorescence, primary screen (AID 1108).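 Also: E7 fragment applied at 1 µg/mL in TBST for 1 h at 4 C; score combines spot fluorescence with its signal to noise ratio.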 The note with it: fluorescence 635 nm, higher = more signal.
Assay [12] can be described thus: hepatitis C replication reporter changes, two-sided – Huh7 cells, luciferase reporter, HCV replication inhibitor project, primary screen (AID 1109).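 Also: huh7 hepatoma cells harbouring a luciferase neomycin HCV replicon reporter; luciferase luminescence as measure of HCV replicon replication; test concentration not given here.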 The conditions noted are these: Huh7 HCV replicon luciferase reporter, 48 h; higher = more signal.
The target of assay [13] is Left-right determination factor 2 (Homo sapiens) (UniProt O00292). In words: small molecules binding LEFTY2 protein – biochemical, small-molecule microarray, 635 nm fluorescence scan, primary screen (AID 1110). The conditions noted are these: higher = more signal.
Sequence of Left-right determination factor 2 (Homo sapiens) (O00292 whole entry, looked up): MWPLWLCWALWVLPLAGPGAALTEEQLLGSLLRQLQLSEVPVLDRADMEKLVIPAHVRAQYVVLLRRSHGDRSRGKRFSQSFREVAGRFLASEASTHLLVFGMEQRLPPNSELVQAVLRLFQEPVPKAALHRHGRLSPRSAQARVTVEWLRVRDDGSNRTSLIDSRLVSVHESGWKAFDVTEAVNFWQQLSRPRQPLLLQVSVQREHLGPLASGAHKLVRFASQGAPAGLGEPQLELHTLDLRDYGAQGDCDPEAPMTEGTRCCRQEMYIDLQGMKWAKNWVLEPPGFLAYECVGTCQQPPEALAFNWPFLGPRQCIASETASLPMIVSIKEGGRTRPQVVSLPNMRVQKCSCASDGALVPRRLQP
Assay [14] concerns the target Calmodulin-1 (Homo sapiens) (UniProt P0DP23). The assay can be described thus: small molecules binding calmodulin-1 with EGTA – biochemical, small-molecule microarray, Cy5-labelled CALM1, profiling panel (AID 1111).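 Also: labelled calmodulin applied in Tris saline Tween buffer holding calcium plus EGTA and DTT.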 The note with it: Cy5-CALM1 binding fluorescence, higher = more signal.
Assay [15] has the same target. The assay can be described thus: small molecules binding Ca-loaded calmodulin-1 – biochemical, small-molecule microarray, Cy5-labelled CALM1, plus calcium, artefact control for SMM control-protein annotation, profiling panel (AID 1112).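 Also: score merges spot fluorescence with signal to noise from triplicate slides.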 The note with it: Cy5-CALM1 binding fluorescence, higher = more signal.
The nature of assay [16]: probe aWnt5a binding to arrayed compounds – biochemical, biotinylated probe, 635/667 nm fluorescence, primary screen (AID 1113).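 Also: score merges 667 nm fluorescence intensity with signal-to-noise per printed feature.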 The note with it: small-molecule microarray, higher = more signal.
Assay [17] is described as follows: probe aShh binding to arrayed compounds – biochemical, biotinylated probe, 635/667 nm fluorescence, primary screen (AID 1114).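 Also: probe is biotin-labelled aShh protein from a stem cell growth factor screen; measures binding of labelled protein to compounds printed on the slide; score merges feature fluorescence at 667 nm with signal-to-noise.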 The note with it: small-molecule microarray, higher = more signal.
The nature of assay [18]: probe aNog binding to arrayed compounds – biochemical, biotinylated probe, 635/667 nm fluorescence, primary screen (AID 1115).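 Also: probe is biotinylated aNog protein used at 0.15 µg/mL for 1 h at 4 C; z-score combines 667 nm fluorescence of each spot with its signal to noise.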 The note with it: small-molecule microarray, higher = more signal.
For assay [19], the target named is Torsin-1A-interacting protein 1 (Homo sapiens) (UniProt Q5JTV8). The assay can be described thus: compound microarray binding of lysate hLAP1 – cell lysate, small-molecule microarray, COS7 lysate, 635/667 nm fluorescence, primary screen (AID 1116). The conditions noted are these: 635 nm fluorescence, higher = more signal.
Sequence of Torsin-1A-interacting protein 1 (Homo sapiens) (Q5JTV8 whole entry, looked up): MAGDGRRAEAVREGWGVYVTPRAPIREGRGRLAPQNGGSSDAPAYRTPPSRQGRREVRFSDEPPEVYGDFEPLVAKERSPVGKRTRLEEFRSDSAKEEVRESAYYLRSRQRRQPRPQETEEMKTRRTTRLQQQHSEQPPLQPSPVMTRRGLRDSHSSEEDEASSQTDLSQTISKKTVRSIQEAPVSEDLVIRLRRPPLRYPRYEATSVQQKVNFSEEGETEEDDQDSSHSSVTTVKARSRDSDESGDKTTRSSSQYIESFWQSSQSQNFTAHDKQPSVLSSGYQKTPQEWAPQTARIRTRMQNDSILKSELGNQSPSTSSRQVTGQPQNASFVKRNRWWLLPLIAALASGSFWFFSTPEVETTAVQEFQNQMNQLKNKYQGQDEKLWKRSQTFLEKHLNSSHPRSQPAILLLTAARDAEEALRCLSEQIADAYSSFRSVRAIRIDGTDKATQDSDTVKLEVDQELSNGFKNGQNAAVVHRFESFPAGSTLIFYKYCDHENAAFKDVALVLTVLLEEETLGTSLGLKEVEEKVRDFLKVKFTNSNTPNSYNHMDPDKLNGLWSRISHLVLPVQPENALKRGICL
Assay [20] deals with Alpha-bungarotoxin (Bungarus multicinctus) (UniProt P60615). In words: compounds binding labelled alpha-BTX control protein – biochemical, small-molecule microarray, Alexa647 label, 635/667 nm fluorescence, artefact control for SMM control protein annotation, profiling panel (AID 1117). The conditions noted are these: alpha-BTX-A647 binding fluorescence, higher = more signal.
Sequence of Alpha-bungarotoxin (Bungarus multicinctus) (P60615 whole entry, looked up): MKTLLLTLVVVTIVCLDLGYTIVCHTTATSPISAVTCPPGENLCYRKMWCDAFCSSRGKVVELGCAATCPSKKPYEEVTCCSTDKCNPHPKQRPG

As for `CN(C)C(=O)[C@@]1(Cc2ccccc2CN=[N+]=[N-])COC(c2ccc(OCCCO)cc2)=N1`, the composite z-score in assay [1] was 0.508; in [2], 0.42; in [3], 1.01; in assay [5], -0.0391; in assay [6] it was -0.958; in assay [7] it was -0.916. For the same molecule, the composite z-score is -0.522 in [8]; -1.19 in assay [9]; 0.744 in [10]; 1.37 in assay [11]; -1.09 in assay [13]; 0.809 in assay [14]. For the same molecule, the composite z-score in [15] is 0.812; in assay [16] it was -0.0478; in assay [17], 0.0483; in [18], -0.226; in assay [19] it was -0.383; in assay [20], 1.3. Moreover, the z-score was -0.51 (inactive) in assay [4] and -2 in [12].

Turning to `CN(C)CCCCNC(=O)[C@H]1C[C@H]2C(=O)NCC(=O)N2[C@H]1c1ccc(O)cc1`, the composite z-score in assay [1] was 0.978; in assay [2], -0.114; in [3] it was 0.0669; in assay [5] it was -0.14; in [6], -0.286; in [7] it was -0.603. Moreover, the composite z-score is -0.107 in assay [8]; 0.0896 in assay [9]; -0.0569 in [10]; -0.392 in assay [11]; -0.735 in assay [13]; -0.608 in assay [14]. The composite z-score in [15] is 0.577; in assay [16], -0.145; in assay [17], -0.501; in assay [18] it was -0.248; in assay [19] it was -0.38; in assay [20] it was 0.52. In addition, the z-score in [4] was -0.127 (inactive); in assay [12] it was 0.143.

On to `CCOC(=O)C[C@H]1[C@H](OC(=O)Cc2ccc3c(c2)OCO3)[C@@H](NC(=O)c2ccc3ccccc3n2)c2cc(OCCCO)ccc2N1C(=O)Cc1ccc(OC)cc1`, for which the composite z-score in assay [1] was 0.435; in assay [2] it was 0.0621; in [3], 0.195; in assay [5] it was 0.438; in assay [6], 0.25; in [7], -0.374. The composite z-score in assay [8] was 0.882; in [9], 0.163; in assay [10] it was 0.257; in assay [11] it was 0.751; in assay [13], 0.394; in assay [14] it was 0.436. Further, the composite z-score is 0.137 in assay [15]; -0.124 in [16]; 0.0723 in assay [17]; -0.0184 in assay [18]; 0.6 in assay [19]; 0.597 in assay [20]. Moreover, the z-score in assay [4] is -1.8 (inactive); in assay [12] it was -1.39.

As for `CCCC[C@H]1OB(O)C[C@H]2C1=C(COc1ccccc1)C[C@H]1C(=O)C=CC(=O)[C@H]12`, the composite z-score in assay [1] is 0.268; in [2], 1.07; in assay [3], -0.56; in assay [5], 0.638; in [6], 0.474; in [7] it was 0.286. The composite z-score in [8] was 1.02; in assay [9], 0.966; in assay [10], 0.825; in assay [11], 0.0194; in [13] it was 0.406; in assay [14] it was -0.415. In addition, the composite z-score in assay [15] is -0.68; in assay [16] it was -0.152; in assay [17], -0.283; in assay [18], -0.295; in assay [19], 0.0135; in [20] it was -0.388. Also, the z-score in assay [4] is -0.171 (inactive); in [12], -1.36.

`CC[C@@H]1C=C(C(=O)O)[C@H](c2ccc(OC)cc2)N1S(=O)(=O)c1ccc(C)cc1`: the composite z-score is 1.05 in [1]; -0.0814 in assay [2]; 0.118 in [3]; -0.0657 in assay [5]; -1.06 in assay [6]; -0.675 in assay [7]. The composite z-score was 0.0479 in [8]; -0.188 in assay [9]; 0.615 in assay [10]; -0.875 in [11]; -0.495 in assay [13]; 0.15 in assay [14]. The composite z-score in [15] is 0.0583; in assay [16], -0.154; in assay [17], -0.221; in [18], -0.209; in assay [19], 0.076; in [20], 0.0708. The z-score in [4] is 0.603 (inactive); in assay [12], -0.619.

`COC(=O)[C@H](Cc1ccccc1)N1CC2=CCCC=C[C@@H]2[C@H]1[C@H](O)Cc1ccccc1`: the composite z-score was 1.33 in [1]; -0.192 in assay [2]; -0.306 in assay [3]; 0.363 in assay [5]; 0.171 in assay [6]; -0.244 in assay [7]. Also, the composite z-score in assay [8] is 0.525; in assay [9] it was 0.29; in [10], 0.702; in assay [11], 0.216; in assay [13], -0.149; in assay [14], 1.09. The composite z-score in assay [15] is -0.749; in assay [16], -0.0977; in assay [17], 0.427; in assay [18], 1.79; in assay [19], 0.545; in assay [20], 0.831. In addition, the z-score was -0.477 (inactive) in [4] and -1.74 in [12].
